{"source": "the supplement of paper PMC8728848", "experiment_in_all_cases": "glycan array binding signal (z-score within array); higher = stronger binding", "conditions_in_all_cases": "glycan notation: IUPAC condensed, linker removed; mutation: D21K", "key": {"[1]": {"target": "GalNAc(a1-3)GalNAc(b1-3)Gal(a1-4)Gal(b1-4)GlcNAc", "in_short": "(§1)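 From the Consortium for Functional Glycomics database, 3228 arrays were curated, keeping only those whose protein sequence was available. Binding is given as a within-array Z-score averaged across arrays sharing a protein sequence and across linkers. Negative Z-scores can be read as non-binding.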"}, "[2]": {"target": "GalNAc(b1-3)Gal(a1-4)Gal(b1-4)GlcNAc(b1-3)Gal(b1-4)Glc", "in_short": "as §1"}, "[3]": {"target": "GalNAc(b1-3)GlcNAc", "in_short": "as §1"}, "[4]": {"target": "GalNAc3S(b1-4)GlcNAc", "in_short": "as §1"}, "[5]": {"target": "GalNAc4S6S(b1-4)GlcNAc", "in_short": "as §1"}, "[6]": {"target": "Glc(a1-6)Glc(a1-6)Glc", "in_short": "as §1"}, "[7]": {"target": "GlcA(b1-3)GlcNAc", "in_short": "as §1"}, "[8]": {"target": "GlcNAc(b1-2)[GlcNAc(b1-6)]Man(a1-6)[GlcNAc(b1-2)Man(a1-3)]Man(b1-4)GlcNAc(b1-4)GlcNAc", "in_short": "as §1"}, "[9]": {"target": "GlcNAc(b1-3)Gal", "in_short": "as §1"}, "[10]": {"target": "GlcNAc(b1-3)Gal(b1-4)Glc", "in_short": "as §1"}, "[11]": {"target": "GlcNAc(b1-3)Gal(b1-4)GlcNAc", "in_short": "as §1"}, "[12]": {"target": "GlcNAc(b1-3)Gal(b1-4)GlcNAc(b1-3)Gal(b1-4)GlcNAc(b1-2)Man(a1-3)[GlcNAc(b1-3)Gal(b1-4)GlcNAc(b1-3)Gal(b1-4)GlcNAc(b1-2)Man(a1-6)]Man(b1-4)GlcNAc(b1-4)[Fuc(a1-6)]GlcNAc", "in_short": "as §1"}, "[13]": {"target": "GlcNAc(b1-3)Gal(b1-4)GlcNAc(b1-3)Gal(b1-4)GlcNAc(b1-3)Gal(b1-4)GlcNAc(b1-2)[GlcNAc(b1-3)Gal(b1-4)GlcNAc(b1-3)Gal(b1-4)GlcNAc(b1-3)Gal(b1-4)GlcNAc(b1-6)]Man(a1-6)[GlcNAc(b1-3)Gal(b1-4)GlcNAc(b1-3)Gal(b1-4)GlcNAc(b1-3)Gal(b1-4)GlcNAc(b1-2)Man(a1-3)]Man(b1-4)GlcNAc(b1-4)[Fuc(a1-6)]GlcNAc", "in_short": "as §1"}, "[14]": {"target": "GlcNAc(b1-3)Gal(b1-4)GlcNAc(b1-3)Gal(b1-4)GlcNAc(b1-3)Gal(b1-4)GlcNAc(b1-3)Gal(b1-4)GlcNAc(b1-2)[GlcNAc(b1-3)Gal(b1-4)GlcNAc(b1-3)Gal(b1-4)GlcNAc(b1-3)Gal(b1-4)GlcNAc(b1-3)Gal(b1-4)GlcNAc(b1-6)]Man(a1-6)[GlcNAc(b1-3)Gal(b1-4)GlcNAc(b1-3)Gal(b1-4)GlcNAc(b1-3)Gal(b1-4)GlcNAc(b1-3)Gal(b1-4)GlcNAc(b1-2)Man(a1-3)]Man(b1-4)GlcNAc(b1-4)[Fuc(a1-6)]GlcNAc", "in_short": "as §1"}, "[15]": {"target": "GlcNAc(b1-3)Gal(b1-4)GlcNAc(b1-6)[GlcNAc(b1-3)Gal(b1-3)]GalNAc", "in_short": "as §1"}, "[16]": {"target": "GlcNAc(b1-3)[GlcNAc(b1-4)][GlcNAc(b1-6)]GlcNAc", "in_short": "as §1"}, "[17]": {"target": "GlcNAc(b1-3)[GlcNAc(b1-6)]Gal(b1-4)GlcNAc", "in_short": "as §1"}, "[18]": {"target": "Neu5Ac(a2-3)Gal(b1-3)GlcNAc6S", "in_short": "as §1"}, "[19]": {"target": "Neu5Ac(a2-3)Gal(b1-4)GlcNAc(b1-3)Gal(b1-4)GlcNAc(b1-3)GalNAc", "in_short": "as §1"}, "[20]": {"target": "Neu5Ac(a2-3)Gal(b1-4)GlcNAc(b1-3)GalNAc", "in_short": "as §1"}, "[21]": {"target": "Neu5Ac(a2-6)Gal(b1-4)GlcNAc(b1-2)Man", "in_short": "as §1"}, "[22]": {"target": "Neu5Ac(a2-6)Gal(b1-4)GlcNAc(b1-2)Man(a1-3)[Neu5Ac(a2-3)Gal(b1-4)GlcNAc(b1-2)Man(a1-6)]Man(b1-4)GlcNAc(b1-4)GlcNAc", "in_short": "as §1"}, "[23]": {"target": "Neu5Ac(a2-6)Gal(b1-4)GlcNAc(b1-2)Man(a1-3)[Neu5Ac(a2-6)Gal(b1-4)GlcNAc(b1-2)Man(a1-6)]Man(b1-4)GlcNAc(b1-4)GlcNAc", "in_short": "as §1"}, "[24]": {"target": "Neu5Ac(a2-6)Gal(b1-4)GlcNAc(b1-2)[Neu5Ac(a2-6)Gal(b1-4)GlcNAc(b1-6)]Man(a1-6)[Neu5Ac(a2-6)Gal(b1-4)GlcNAc(b1-2)Man(a1-3)][GlcNAc(b1-4)]Man(b1-4)GlcNAc(b1-4)GlcNAc", "in_short": "as §1"}, "[25]": {"target": "Neu5Ac(a2-6)Gal(b1-4)GlcNAc(b1-3)Gal(b1-4)GlcNAc(b1-3)Gal(b1-4)GlcNAc", "in_short": "as §1"}, "[26]": {"target": "Neu5Ac(a2-6)Gal(b1-4)GlcNAc(b1-3)Gal(b1-4)GlcNAc(b1-3)GalNAc", "in_short": "as §1"}, "[27]": {"target": "Neu5Ac(a2-6)Gal(b1-4)GlcNAc(b1-3)GalNAc", "in_short": "as §1"}, "[28]": {"target": "Neu5Ac(a2-8)Neu5Ac(a2-3)Gal(b1-3)GalNAc(b1-4)[Neu5Ac(a2-8)Neu5Ac(a2-3)]Gal(b1-4)Glc", "in_short": "as §1"}}, "note": "This excerpt belongs to a sample that is enriched for the strongest signals.", "data": [{"binder": "KILRGVCKKIMRTFLRRISKKILTGKK", "note": "[C7A (Sus scrofa)]", "values": [{"measurement": "glycan array binding signal (z-score)", "setting": "[1]", "value": 0.64}, {"measurement": "glycan array binding signal (z-score)", "setting": "[2]", "value": 1.58}, {"measurement": "glycan array binding signal (z-score)", "setting": "[3]", "value": -0.947}, {"measurement": "glycan array binding signal (z-score)", "setting": "[4]", "value": 0.857}, {"measurement": "glycan array binding signal (z-score)", "setting": "[5]", "value": 2.43}, {"measurement": "glycan array binding signal (z-score)", "setting": "[6]", "value": -0.06}, {"measurement": "glycan array binding signal (z-score)", "setting": "[7]", "value": 0.609}, {"measurement": "glycan array binding signal (z-score)", "setting": "[8]", "value": -0.74}, {"measurement": "glycan array binding signal (z-score)", "setting": "[9]", "value": -1.53}, {"measurement": "glycan array binding signal (z-score)", "setting": "[10]", "value": -0.83}, {"measurement": "glycan array binding signal (z-score)", "setting": "[11]", "value": -0.565}, {"measurement": "glycan array binding signal (z-score)", "setting": "[12]", "value": 2.43}, {"measurement": "glycan array binding signal (z-score)", "setting": "[13]", "value": 2.39}, {"measurement": "glycan array binding signal (z-score)", "setting": "[14]", "value": 2.49}, {"measurement": "glycan array binding signal (z-score)", "setting": "[15]", "value": -0.629}, {"measurement": "glycan array binding signal (z-score)", "setting": "[16]", "value": -0.24}, {"measurement": "glycan array binding signal (z-score)", "setting": "[17]", "value": 0.238}, {"measurement": "glycan array binding signal (z-score)", "setting": "[18]", "value": 1.71}, {"measurement": "glycan array binding signal (z-score)", "setting": "[19]", "value": 2.25}, {"measurement": "glycan array binding signal (z-score)", "setting": "[20]", "value": 0.438}, {"measurement": "glycan array binding signal (z-score)", "setting": "[21]", "value": -0.792}, {"measurement": "glycan array binding signal (z-score)", "setting": "[22]", "value": 0.295}, {"measurement": "glycan array binding signal (z-score)", "setting": "[23]", "value": 0.295}, {"measurement": "glycan array binding signal (z-score)", "setting": "[24]", "value": 0.348}, {"measurement": "glycan array binding signal (z-score)", "setting": "[25]", "value": 0.41}, {"measurement": "glycan array binding signal (z-score)", "setting": "[26]", "value": 0.528}, {"measurement": "glycan array binding signal (z-score)", "setting": "[27]", "value": 1.32}, {"measurement": "glycan array binding signal (z-score)", "setting": "[28]", "value": -0.48}]}]}
